According to PubChem BioAssay (Tox21):
Unmarked numbers belong to inactive results. Records with an inconclusive call do not appear. Entries that show only a call come without a potency. Activity calls are given as the source filed them. Calls come from the whole dose curve; as a rule, active = well fitted curve in the direction sought with a large enough effect in the repeat runs; inconclusive = weak or mixed curves; inactive = no such curve, though single readings can be large; an effect the other way counts as inactive or inconclusive.

Experiments:
[1] = qHTS RealTime-Glo MT Cell Viability Assay in HEK293 cells - 32 hour (AID 1224868); note: top concentration of the series differs between compounds; nearly all actives have a fitted effect of over 50% in size
Outline: (§1)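 Quantitative high-throughput screen of the Tox21 10K library in HEK293: cells and RealTime-Glo reagents plated together, compound added at 5 h, luminescence monitored through 40 h at 37 C.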

[2] = A CellTox Green Cytotoxicity Assay to monitor cytotoxicity in HEK293 cells - 0 hour (AID 1224869); note: nearly all actives have a fitted effect of over 50% in size
Outline: (§2)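 HEK293 cells, 600/well, were preincubated 5 hours and then exposed to compounds at 37 C for up to 40 hours. A cell-impermeant cyanine dye staining dead-cell DNA was read by fluorescence at 0, 8, 16, 24, 32 and 40 h time points.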

[3] = qHTS RealTime-Glo MT Cell Viability Assay in HepG2 cells - 40 hour (AID 1224870); note: nearly all actives have a fitted effect of over 50% in size
Outline: (§3)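 HepG2 cells mixed with RealTime-Glo MT reagents (NanoLuc plus cell-permeant prosubstrate) were seeded at 600 cells/well, incubated 5 h at 37 C/5% CO2, then pinned with compounds in DMSO; nonlytic luminescence tracked viability during 40 h treatment.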

[4] = A CellTox Green Cytotoxicity Assay to monitor cytotoxicity in HEK293 cells - 40 hour (AID 1224871); note: nearly all actives have a fitted effect of over 45% in size
Outline: as §2

[5] = qHTS RealTime-Glo MT Cell Viability Assay in HEK293 cells - 16 hour (AID 1224872); note: top concentration of the series differs between compounds; nearly all actives have a fitted effect of over 50% in size
Outline: as §1

[6] = qHTS RealTime-Glo MT Cell Viability Assay in HepG2 cells - 8 hour (AID 1224873); note: nearly all actives have a fitted effect of over 55% in size
Outline: as §3

[7] = qHTS RealTime-Glo MT Cell Viability Assay in HEK293 cells - 40 hour (AID 1224874); details: RealTime-Glo luminescence, active compounds read low; note: nearly all actives have a fitted effect of over 50% in size
Outline: (§4)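 600 cells/well were plated with the nonlytic NanoLuc/prosubstrate reagent, pre-incubated 5 h, then given 23 nL of compound in DMSO. Incubation at 37 C for 40 h, with luminescence from viable-cell-reduced substrate read repeatedly from 0 h.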

[8] = A CellTox Green Cytotoxicity Assay to monitor cytotoxicity in HEK293 cells - 24 hour (AID 1224875); note: series mostly up to about 77 µM; nearly all actives have a fitted effect of over 45% in size
Outline: as §2

[9] = A CellTox Green Cytotoxicity Assay to monitor cytotoxicity in HepG2 cells - 16 hour (AID 1224876); note: nearly all actives have a fitted effect of over 45% in size
Outline: (§5)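 HepG2 cells, 600/well, preincubated 5 h with CellTox Green dye, then exposed to Tox21 compounds in DMSO at 37 C for up to 40 h. Dead-cell DNA fluorescence read at the indicated time point.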

[10] = qHTS RealTime-Glo MT Cell Viability Assay in HepG2 cells - 32 hour (AID 1224877); note: nearly all actives have a fitted effect of over 55% in size
Outline: (§6)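 Compound treatment began 5 h after plating HepG2 cells (600/well) with NanoLuc luciferase and prosubstrate. Plates stayed at 37 C for 40 h; luminescence was captured at six time points, 0 h through 40 h.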

[11] = A CellTox Green Cytotoxicity Assay to monitor cytotoxicity in HepG2 cells - 24 hour (AID 1224878); note: nearly all actives have a fitted effect of over 45% in size
Outline: as §5

[12] = A CellTox Green Cytotoxicity Assay to monitor cytotoxicity in HepG2 cells - 40 hour (AID 1224879); note: nearly all actives have a fitted effect of over 40% in size
Outline: as §5

[13] = qHTS RealTime-Glo MT Cell Viability Assay in HEK293 cells - 0 hour (AID 1224880); note: nearly all actives have a fitted effect of over 45% in size; note: potency is the fitted concentration of half-maximal effect
Outline: as §4

[14] = A CellTox Green Cytotoxicity Assay to monitor cytotoxicity in HEK293 cells - 32 hour (AID 1224881); note: nearly all actives have a fitted effect of over 40% in size
Outline: as §2

[15] = A CellTox Green Cytotoxicity Assay to monitor cytotoxicity in HepG2 cells - 0 hour (AID 1224882); note: nearly all actives have a fitted effect of over 35% in size
Outline: as §5

[16] = A CellTox Green Cytotoxicity Assay to monitor cytotoxicity in HepG2 cells - 32 hour (AID 1224883); note: nearly all actives have a fitted effect of over 50% in size
Outline: as §5

[17] = A CellTox Green Cytotoxicity Assay to monitor cytotoxicity in HEK293 cells - 8 hour (AID 1224884); note: nearly all actives have a fitted effect of over 35% in size
Outline: as §2

[18] = qHTS RealTime-Glo MT Cell Viability Assay in HepG2 cells - 16 hour (AID 1224885); note: nearly all actives have a fitted effect of over 50% in size
Outline: as §6

[19] = qHTS RealTime-Glo MT Cell Viability Assay in HEK293 cells - 24 hour (AID 1224886)
Outline: as §1

[20] = qHTS RealTime-Glo MT Cell Viability Assay in HEK293 cells - 8 hour (AID 1224887)
Outline: as §4

SMILES	outcome [1]	outcome [2]	outcome [3]	Potency [4]	outcome [5]	outcome [6]	max response [7] [%]	Potency [8]	Potency [9]	outcome [10]	Potency [11]	Potency [12]	Potency [13]	Potency [14]	Potency [15]	Potency [16]	Potency [17]	outcome [18]	outcome [19]	outcome [20]
C=CCOC(=O)CCCCCCCC	inactive	inactive	inactive	inactive	inactive	inactive	16	inactive	inactive	inactive	inactive	inactive	inactive	inactive	inactive	inactive	inactive	inactive	inactive	inactive
CC(=O)O[C@@H]1CC2C3CCc4cc(OC(=O)c5ccccc5)ccc4C3CCC2(C)[C@H]1OC(C)=O (some centres not stated)	inactive	inactive	inactive	inactive	inactive	inactive	0.184	inactive	inactive	inactive	inactive	inactive	inactive	inactive	inactive	inactive	inactive	inactive	inactive	–
CC(=O)Oc1ccc(C(C)=O)cc1	inactive	inactive	inactive	inactive	inactive	inactive	-8	inactive	inactive	inactive	inactive	inactive	inactive	inactive	inactive	inactive	inactive	inactive	inactive	inactive
Nc1ccc(C(=O)NCC(=O)O)cc1	inactive	inactive	inactive	inactive	inactive	inactive	-0.411	inactive	inactive	inactive	inactive	inactive	inactive	inactive	inactive	inactive	inactive	inactive	inactive	inactive
CC(=O)OCC(=O)[C@@]1(O)CC[C@H]2[C@@H]3CCC4=CC(=O)C=C[C@]4(C)[C@H]3[C@@H](O)C[C@@]21C	inactive	inactive	inactive	inactive	inactive	inactive	-2.13	inactive	inactive	inactive	inactive	inactive	21.3 µM (active)	inactive	inactive	inactive	inactive	inactive	inactive	–
O=c1[nH]c(=O)c2cn[nH]c2[nH]1	inactive	inactive	inactive	inactive	inactive	inactive	-0.927	inactive	inactive	inactive	inactive	inactive	inactive	inactive	inactive	inactive	inactive	inactive	inactive	inactive
CCC(C)(C)C	inactive	inactive	inactive	inactive	inactive	inactive	2.63	inactive	inactive	inactive	inactive	inactive	inactive	inactive	inactive	inactive	inactive	inactive	inactive	inactive
OCCC(F)(F)C(F)(F)C(F)(F)C(F)(F)C(F)(F)C(F)(F)F	inactive	inactive	inactive	inactive	inactive	inactive	-4.06	inactive	inactive	inactive	inactive	inactive	inactive	inactive	inactive	inactive	inactive	inactive	inactive	inactive
C=CC(=O)CC	inactive	inactive	inactive	inactive	inactive	inactive	0.33	inactive	inactive	inactive	inactive	inactive	inactive	inactive	inactive	inactive	inactive	inactive	inactive	–
C/C(=N\O)c1ccc(OCC(=O)N2CCCCC2)cc1	inactive	inactive	inactive	inactive	inactive	inactive	-11.7	inactive	inactive	inactive	inactive	inactive	inactive	inactive	inactive	inactive	inactive	inactive	inactive	inactive
CC(C)c1cc(C(C)C)cc(C(C)C)c1	inactive	inactive	inactive	inactive	inactive	inactive	5.73	inactive	inactive	inactive	inactive	inactive	inactive	inactive	inactive	inactive	inactive	inactive	inactive	inactive
CC(=O)OC1CCC(C(C)(C)C)CC1 (configuration not stated)	inactive	inactive	inactive	inactive	inactive	inactive	0.815	inactive	inactive	inactive	inactive	inactive	inactive	inactive	inactive	inactive	inactive	inactive	inactive	inactive
CC(C)(C)C(=O)NCCCC(=O)O	inactive	inactive	inactive	inactive	inactive	inactive	5.71	inactive	inactive	inactive	inactive	inactive	inactive	inactive	inactive	inactive	inactive	inactive	inactive	inactive
